Results taken from PubChem BioAssay (NCATS).
Inconclusive results are not listed. Calls of active or inactive are those of the source. Unless noted, calls come from the whole dose curve; as a rule, active = well fitted curve in the direction sought with a large enough effect; inconclusive = small, poorly fitted or top-dose-only effect, or another doubt; inactive = no such curve, though single readings can be large; an effect the other way counts as inactive or inconclusive.

Columns and labels:
[1] = MultiTox-Fluor Cytotoxicity Assay - LYMP1-001 - Live Cells (AID 947)
[2] = Cell Viability - LYMP1-002 - Assay at 16 hr (AID 948)
Procedure, shortened: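 LYMP1-002 human lymphoblastoid cells, 2500/well; 5 hr 37 C; cpd 16 hr 37 C; CellTiter-Glo 30 min RT; luminescence (ATP). Concentration-response, Hill-fit AC50. Pos ctrl tetraoctylammonium bromide.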

[3] = MultiTox-Fluor Cytotoxicity Assay - LYMP1-002 - Live Cells (AID 955);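 note: cells exposed to compound for 16 hours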
Procedure, shortened: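 Cytotoxicity in the human lymphoblastoid line LYMP1-002 is measured as loss of live-cell protease activity after 16 h treatment in complete culture medium. AC50 is derived from Hill-equation fits of qHTS concentration-response data.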

[4] = MultiTox-Fluor Cytotoxicity Assay - LYMP1-002 - Dead Cells (AID 960);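 note: cells exposed to compound for 16 h at 37 °C; nearly all actives have a fitted effect of over 60% in size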
Procedure, shortened: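 Acute cytotoxicity in a human lymphoblastoid line is scored as rising dead-cell protease signal after 16 hr exposure at 37 C, measured fluorometrically (485/520).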

[5] = MultiTox-Fluor Cytotoxicity Assay - LYMP1-003 - Dead Cells (AID 961);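 note: cells exposed to compound for 16 h at 37 °C; nearly all actives have a fitted effect of over 70% in size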
Procedure, shortened: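 Acute toxicity is scored as increased dead-cell protease activity in human lymphoblastoid LYMP1-003 cells after 16 h compound exposure in complete culture medium. Activity is normalized to DMSO basal and 15 uM tetraoctylammonium bromide as full response.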

[6] = MultiTox-Fluor Cytotoxicity Assay - LYMP1-003 - Live Cells (AID 962);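 note: cells exposed to compound for 16 hours at 37 °C; cytotoxic hits lower the live-cell protease signal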
Procedure, shortened: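 Cells plated at 2500 per well and incubated 5 hr; compounds added and incubated 16 hr at 37 C; MultiTox-Fluor reagent added for 60 min at room temperature; fluorescence of liberated AFC measured at 405/510 nm.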

[7] = Cell Viability - LYMP1-003 - Assay at 24 hr (AID 963)
Procedure, shortened: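 Acute toxicity in LYMP1-003 lymphoblastoid cells: 24 hr compound treatment at 37 C, ATP measured with CellTiter-Glo after 30 min at room temperature. AC50 derived by fitting the Hill equation to qHTS titrations.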

[8] = Cell Viability - LYMP1-003 - Assay at 40 hr (AID 964); note: series mostly up to about 92 µM; nearly all actives have a fitted effect of over 60% in size
Procedure, shortened: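 This qHTS cytotoxicity screen treats human lymphoblastoid cells (LYMP1-003) with compounds for 40 hr and quantifies cellular ATP via luciferase luminescence.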

[9] = Cell Viability - LYMP2-003 (AID 965);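 note: cells exposed to compounds for 24 h before reading; nearly all actives have a fitted effect of over 50% in size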
Procedure, shortened: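 CellTiter-Glo luminescence (cellular ATP) after 24 h compound exposure at 37 C in complete medium; 2500 cells/well, 5 h settling beforehand. Concentration-response fitted to standard Hill equation for AC50. Tetraoctylammonium bromide served as positive control.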

[10] = Cell Viability - LYMP2-004 (AID 966); note: nearly all actives have a fitted effect of over 65% in size
Procedure, shortened: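 Acute toxicity is scored as a concentration-dependent drop in intracellular ATP, quantified by luciferase luminescence, in human lymphoblastoid cells exposed to compound for 24 hr. AC50 derives from Hill-equation modelling.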

[11] = Cell Viability - LYMP2-005 (AID 967); note: series mostly up to about 92 µM
Procedure, shortened: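 Steps: seed 2500 LYMP2-005 cells/well, incubate 5 h at 37 C, add compound, incubate 24 h at 37 C, add CellTiter-Glo, wait 30 min at RT, read luminescence. Concentration-response data fitted to Hill equation for AC50.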

[12] = Cell Viability - LYMP2-009 (AID 968); note: series mostly up to about 92 µM; nearly all actives have a fitted effect of over 55% in size
[13] = Cell Viability - LYMP2-011 (AID 969); note: nearly all actives have a fitted effect of over 60% in size
Procedure, shortened: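 Acute toxicity is scored as a concentration-dependent drop in intracellular ATP of a human lymphoblastoid line after 24 hr treatment. Values are AC50s modeled with the Hill equation.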

[14] = Cell Viability - LYMP2-013 (AID 970); note: series mostly up to about 92 µM; nearly all actives have a fitted effect of over 55% in size
Procedure, shortened: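 Acute toxicity was measured in human lymphoblastoid cells (2500/well) exposed to compound titrations for 24 hr, with ATP luminescence (CellTiter-Glo) as read-out and AC50 fitted by Hill equation.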

[15] = Cell Viability - LYMP2-015 (AID 971); note: nearly all actives have a fitted effect of over 55% in size
Procedure, shortened: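 Acute toxicity was scored as a concentration-dependent drop in intracellular ATP in lymphoblastoid cells after 24 hr compound exposure in complete medium. Detection used CellTiter-Glo luciferase luminescence.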

[16] = Cell Viability - LYMP2-017 (AID 972);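 note: series mostly up to about 92 µM; cells exposed to compound for 24 hours at 37 °C; nearly all actives have a fitted effect of over 55% in size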
Procedure, shortened: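 Steps: plate 2500 lymphoblastoid cells per well; incubate 5 hr at 37 C; add compound across a concentration series and incubate 24 hr at 37 C; add CellTiter-Glo and read luminescence after 30 min at room temperature; fit Hill curves for AC50.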

[17] = Cell Viability - LYMP2-019 (AID 973); note: nearly all actives have a fitted effect of over 55% in size
Procedure, shortened: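 Cells plated at 2500/well and allowed 5 hr at 37 C before compound addition. After 24 hr incubation, CellTiter-Glo reagent was added, plates sat 30 min at room temperature, and luminescence was recorded.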

[18] = Cell Viability - LYMP2-021 (AID 974)
Procedure, shortened: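 Concentration-response cytotoxicity in a human lymphoblastoid line: 24 hr treatment at 37 C in complete culture medium, tetraoctylammonium bromide as positive control, luminescent ATP quantitation as viability measure.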

[19] = Cell Viability - LYMP2-023 (AID 975)
Procedure, shortened: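 Concentration-dependent drop in intracellular ATP measures acute cytotoxicity in a human lymphoblastoid line treated for 24 hours in complete culture medium. AC50 values are taken from Hill-equation fits of qHTS data.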

[20] = molecular target: Pyruvate kinase PKM (Homo sapiens) (UniProt P14618); test: qHTS Assay for Activators of Human Muscle Pyruvate Kinase (AID 954; active = well fitted curve in the direction sought with a large enough effect, not every such curve was filed as active)
Sequence of Pyruvate kinase PKM (Homo sapiens) (P14618 whole entry, looked up): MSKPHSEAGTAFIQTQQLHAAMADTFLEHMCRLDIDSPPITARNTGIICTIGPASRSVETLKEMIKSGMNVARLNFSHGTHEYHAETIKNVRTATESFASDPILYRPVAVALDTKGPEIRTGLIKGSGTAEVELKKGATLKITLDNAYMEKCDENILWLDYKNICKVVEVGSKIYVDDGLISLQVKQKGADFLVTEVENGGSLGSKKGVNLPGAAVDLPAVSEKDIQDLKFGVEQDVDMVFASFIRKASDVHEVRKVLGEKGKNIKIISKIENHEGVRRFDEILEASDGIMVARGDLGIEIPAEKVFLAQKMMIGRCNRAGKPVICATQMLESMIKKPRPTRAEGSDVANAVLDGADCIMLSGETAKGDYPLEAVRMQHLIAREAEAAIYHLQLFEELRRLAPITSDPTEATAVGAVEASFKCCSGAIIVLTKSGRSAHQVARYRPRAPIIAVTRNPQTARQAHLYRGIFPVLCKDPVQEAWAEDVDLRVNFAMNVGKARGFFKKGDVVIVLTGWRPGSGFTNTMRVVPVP
Procedure, shortened: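 Enzyme was run at intermediate activity so both inhibitors and activators could be detected. ATP formed from ADP and PEP by 0.1 nM human PKM2 during a 1 h room-temperature incubation was quantified by coupled luciferase luminescence.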

Measured: outcome

COC(C)=O
inactive: [1] | [2] | [3] | [4] | [5] | [6] | [7] | [8] | [9] | [10] | [11] | [12] | [13] | [14] | [15] | [16] | [17] | [18] | [19]

C=Cc1ccccc1
inactive: [1] | [2] | [3] | [4] | [5] | [6] | [7] | [8] | [9] | [10] | [12] | [13] | [14] | [15] | [16] | [17] | [18] | [19]

CCCCCCCCCC(=O)O
inactive: [1] | [2] | [3] | [4] | [5] | [6] | [7] | [8] | [9] | [10] | [11] | [12] | [13] | [14] | [15] | [16] | [17] | [18] | [19]

NCCCC(=O)O
inactive: [20]

CN[C@H]1CC[C@@H](c2ccc(Cl)c(Cl)c2)c2ccccc21
inactive: [20]

O=C(O)CC(O)(CC(=O)O)C(=O)O
inactive: [1] | [2] | [3] | [4] | [5] | [6] | [7] | [8] | [9] | [10] | [11] | [12] | [13] | [16] | [19]

CN(C)Cc1ccccc1
inactive: [1] | [2] | [3] | [4] | [5] | [6] | [7] | [8] | [9] | [10] | [11] | [12] | [13] | [14] | [15] | [16] | [17] | [18] | [19]

Cc1ccc(OC[C@H](O)[C@H](C)NC(C)C)c2c1CCC2
inactive: [20]
